# Measured values published in PubChem BioAssay (Tox21).
# Where “and” joins values, the source holds several entries; their conditions need not be identical. Equal values may be shown once. Results filed as inconclusive are left out. The source holds several records for some structures; these can differ, active in one and inactive in another. Calls of active or inactive are those of the source. Unless noted, calls come from the whole dose curve; as a rule, active = well fitted curve in the direction sought with a large enough effect in the repeat runs; inconclusive = weak or mixed curves; inactive = no such curve, though single readings can be large; an effect the other way counts as inactive or inconclusive.
# Test: qHTS assay to identify small molecule agonists of the sonic hedgehog signaling (Shh) pathway - cell viability counter screen (AID 1259366); note: nearly all actives have a fitted effect of over 50% in size
# Settings: NIH/3T3 Gli1-Luc viability, CellTiter-Fluor, 24 h; series mostly up to 92.4 µM; viability change, negative = cytotoxic: at the top concentration
# Method in brief: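 Stable Gli1-Luc NIH/3T3 clone, 2,000 cells/well. Compound exposure 24hr at 37C. Read-out: CellTiter-Fluor fluorescence.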
# % is set by controls: 0 for no effect and ±100 for the full control effect; potency is the fitted concentration of half-maximal effect.
SMILES,"viability change, negative = cytotoxic",Potency
c1cc2ccc3cccc4ccc(c1)c2c34,-8.67% (inactive),–
BrCC(Br)C1CCC(Br)C(Br)C1 (stereo unspecified),-16.9% (inactive),–
Oc1ccc(Cl)c(Cl)c1Cl,-3.46% (inactive),–
CCOC(=O)[C@]1(c2ccccc2)Oc2ccccc2[C@@H]1N,11.2% (inactive),–
O=C(N[C@H](c1ccccc1)[C@@H]1CN2CCC1CC2)c1c(Cl)ccc(C(F)(F)F)c1Cl,–,39.2 µM (active)
CCCCN=C=O,20.6% (inactive),–
[CH3][Sn]([CH3])([Cl])[Cl],-22.8% (inactive),–
CC(C)O.CC(C)O.OCCN(CCO)CCO.OCCN(CCO)CCO.[Ti],0.396% (inactive),–
COc1nn(C(=O)NS(=O)(=O)c2ccccc2OC(F)(F)F)c(=O)n1C,-2.58% (inactive),–
CCOS(C)(=O)=O,2.94% (inactive),–
Nc1nc(N)nc(N)n1,-0.287% (inactive),–
CCCCN(N=O)C(=N)N[N+](=O)[O-],-7.31% (inactive),–
Clc1cc(C(Cl)(Cl)Cl)cnc1Cl,0.223% (inactive),–
CCCC(Cn1cncn1)c1ccc(Cl)cc1Cl (stereo unspecified),-0.0145% (inactive),–
O=Cc1ccc(Cl)cc1Cl,6.4% (inactive),–
CCCCc1c(C)nc(NCC)nc1OS(=O)(=O)N(C)C,–,30.6 µM (active)

SMILES,"viability change, negative = cytotoxic",Potency
CCCCOC(=O)c1ccccc1C(=O)OCc1ccccc1,-9.51% (inactive),–
CC1C(=O)C[C@]2(C(C)C)C[C@H]12 (stereo partly specified),0.811% (inactive),–
O=S(=O)(O)C(F)(F)C(F)(F)C(F)(F)C(F)(F)F,7.08% (inactive),–
CCOC(=O)CBr,0.131% (inactive),–
CCn1cc[n+](C)c1,–,inactive
[O-][Cl+]O,-0.0802% (inactive),–
O=C(O)c1ccccc1C(=O)Nc1cccc2ccccc12,1.42% (inactive),–
C/C(=C\c1ccccc1)[N+](=O)[O-],–,15.4 µM (active)
O=C(O)C1(c2ccc3c(c2)OC[C@H](Cc2ccc(-c4ccccc4)cc2)[C@H]3O)CCCC1,6.48% (inactive),–
CCCCCCCCOC(=O)c1ccc(C(=O)OCCCCCCCC)c(C(=O)OCCCCCCCC)c1,1.95% (inactive),–
C=COC(C)=O,3.76% (inactive),–
Clc1cccc2ccccc12,-0.308% (inactive),–
O=S(=O)(Cl)c1ccccc1,2.44% (inactive),–
CC(C)(CCl)C(=O)Cl,-13.8% (inactive),–
CO/N=C(/C(=O)OC)c1ccccc1COc1ccccc1C,4.88% (inactive),–
O=Cc1ccc2c(c1)OCO2,6.85% (inactive),–

# Test: qHTS assay to identify small molecule antagonists of the sonic hedgehog signaling (Shh) pathway - cell viability counter screen (AID 1259367); note: nearly all actives have a fitted effect of over 55% in size
# Settings: NIH/3T3 Gli1-Luc viability, CellTiter-Fluor, 24 h; series mostly up to 92.4 µM; viability change, negative = cytotoxic: at the top concentration
# Method in brief: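 Using CellTiter-Fluor, viability of Gli1-Luc reporter 3T3 cells is read by fluorescence in the wells used for the Shh luciferase assay. Treatment lasts 23 hr with conditioned medium, then reagent 1 hr at 37C.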
SMILES,"viability change, negative = cytotoxic",Potency
c1cc2ccc3cccc4ccc(c1)c2c34,7.51% (inactive),–
BrCC(Br)C1CCC(Br)C(Br)C1 (stereo unspecified),1.98% (inactive),–
Oc1ccc(Cl)c(Cl)c1Cl,-16.8% (inactive),–
CCOC(=O)[C@]1(c2ccccc2)Oc2ccccc2[C@@H]1N,8.55% (inactive),–
O=C(N[C@H](c1ccccc1)[C@@H]1CN2CCC1CC2)c1c(Cl)ccc(C(F)(F)F)c1Cl,–,43.9 µM (active)
CCCCN=C=O,12.1% (inactive),–
[CH3][Sn]([CH3])([Cl])[Cl],-11.3% (inactive),–
CC(C)O.CC(C)O.OCCN(CCO)CCO.OCCN(CCO)CCO.[Ti],1.37% (inactive),–
COc1nn(C(=O)NS(=O)(=O)c2ccccc2OC(F)(F)F)c(=O)n1C,-2.78% (inactive),–
CCOS(C)(=O)=O,1.74% (inactive),–
Nc1nc(N)nc(N)n1,1.87% (inactive),–
CCCCN(N=O)C(=N)N[N+](=O)[O-],-21.8% (inactive),–
Clc1cc(C(Cl)(Cl)Cl)cnc1Cl,-0.748% (inactive),–
CCCC(Cn1cncn1)c1ccc(Cl)cc1Cl (stereo unspecified),0.202% (inactive),–
O=Cc1ccc(Cl)cc1Cl,3.98% (inactive),–
CCCCOC(=O)c1ccccc1C(=O)OCc1ccccc1,–,inactive and 48.6 µM (active)

SMILES,"viability change, negative = cytotoxic",Potency
CC1C(=O)C[C@]2(C(C)C)C[C@H]12 (stereo partly specified),-0.825% (inactive),–
O=S(=O)(O)C(F)(F)C(F)(F)C(F)(F)C(F)(F)F,1.83% (inactive),–
CCOC(=O)CBr,6.47% (inactive),–
CCn1cc[n+](C)c1,–,inactive
[O-][Cl+]O,0.272% (inactive),–
O=C(O)c1ccccc1C(=O)Nc1cccc2ccccc12,-9.35% (inactive),–
O=C(O)C1(c2ccc3c(c2)OC[C@H](Cc2ccc(-c4ccccc4)cc2)[C@H]3O)CCCC1,4.55% (inactive),–
CCCCCCCCOC(=O)c1ccc(C(=O)OCCCCCCCC)c(C(=O)OCCCCCCCC)c1,-2.46% (inactive),–
CN1C[C@H](CNC(=O)OCc2ccccc2)C[C@@H]2c3cccc4c3c(cn4C)C[C@H]21,-22.6% [at 42.5 µM] (inactive),–
C=COC(C)=O,2.35% (inactive),–
Clc1cccc2ccccc12,-0.0289% (inactive),–
O=S(=O)(Cl)c1ccccc1,-3.32% (inactive),–
CC(C)(CCl)C(=O)Cl,–,12.2 µM (active)
CO/N=C(/C(=O)OC)c1ccccc1COc1ccccc1C,1.69% (inactive),–
O=Cc1ccc2c(c1)OCO2,4.41% (inactive),–

# Test: qHTS assay to identify small molecule agonists of the sonic hedgehog signaling (Shh) pathway (AID 1259368; calls by dose curve; note: nearly all actives have a fitted effect of over 15% in size;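 for activity change: NIH/3T3-derived 3T3Gli1-Luc cells carrying a stable Gli1-driven firefly luciferase reporter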)
# Settings: NIH/3T3 Gli1-Luc reporter, luciferase, 24 h; series mostly up to 92.4 µM; activity change: at the top concentration
# Method in brief: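 Steps: seed 3T3 Gli1-Luc cells, incubate 4 hr at 37 C, pin-transfer compounds in DMSO alongside a positive control, incubate 24 hr, add luciferase detection reagent, wait 30 min at room temperature, read luminescence.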
SMILES,activity change,Potency
c1cc2ccc3cccc4ccc(c1)c2c34,3.67% (inactive),–
BrCC(Br)C1CCC(Br)C(Br)C1 (stereo unspecified),-2.21% (inactive),–
Oc1ccc(Cl)c(Cl)c1Cl,-4.8% (inactive),–
CCOC(=O)[C@]1(c2ccccc2)Oc2ccccc2[C@@H]1N,-0.0194% (inactive),–
O=C(N[C@H](c1ccccc1)[C@@H]1CN2CCC1CC2)c1c(Cl)ccc(C(F)(F)F)c1Cl,-12.7% (inactive),–
[CH3][Sn]([CH3])([Cl])[Cl],–,7.82 µM (active) and 24.3 µM (active)
CC(C)O.CC(C)O.OCCN(CCO)CCO.OCCN(CCO)CCO.[Ti],1.01% (inactive),–
COc1nn(C(=O)NS(=O)(=O)c2ccccc2OC(F)(F)F)c(=O)n1C,-0.0715% (inactive),–
CCOS(C)(=O)=O,2.57% (inactive),–
Nc1nc(N)nc(N)n1,-1.08% (inactive),–
CCCCN(N=O)C(=N)N[N+](=O)[O-],4.7% (inactive),–
Clc1cc(C(Cl)(Cl)Cl)cnc1Cl,0.0123% (inactive),–
CCCC(Cn1cncn1)c1ccc(Cl)cc1Cl (stereo unspecified),0.0118% (inactive),–
O=Cc1ccc(Cl)cc1Cl,0.757% (inactive),–
CCCCc1c(C)nc(NCC)nc1OS(=O)(=O)N(C)C,0.0197% (inactive),–
CCCCOC(=O)c1ccccc1C(=O)OCc1ccccc1,–,inactive
O=S(=O)(O)C(F)(F)C(F)(F)C(F)(F)C(F)(F)F,5.78% (inactive),–
CCn1cc[n+](C)c1,–,inactive
[O-][Cl+]O,0.158% (inactive),–
O=C(O)c1ccccc1C(=O)Nc1cccc2ccccc12,-0.0537% (inactive),–
C/C(=C\c1ccccc1)[N+](=O)[O-],-16.4% (inactive),–
O=C(O)C1(c2ccc3c(c2)OC[C@H](Cc2ccc(-c4ccccc4)cc2)[C@H]3O)CCCC1,-2.73% (inactive),–
CCCCCCCCOC(=O)c1ccc(C(=O)OCCCCCCCC)c(C(=O)OCCCCCCCC)c1,-0.422% (inactive),–
CN1C[C@H](CNC(=O)OCc2ccccc2)C[C@@H]2c3cccc4c3c(cn4C)C[C@H]21,"-3.3% [at 42.5 µM, stronger effect = higher value] (inactive)",–
C=COC(C)=O,0.893% (inactive),–
Clc1cccc2ccccc12,0.305% (inactive),–
O=S(=O)(Cl)c1ccccc1,1.38% (inactive),–
CC(C)(CCl)C(=O)Cl,-2.92% (inactive),–
